Inconclusive results are not listed. Calls of active or inactive are those of the source. The call rests on the fitted dose curve; in most records, active means well fitted cell-killing curve with a large enough effect in the repeat runs (not every such curve was filed as active); inconclusive means weak or mixed curves, or effect the other way; inactive means no such curve, though single readings can be large or run the other way.
test: qHTS assay to identify small molecule antagonists of the estrogen related receptor signaling pathway with the pleiotropic PPARgamma coactivator (PGC) from Tox21 10K library - cell viability counter screen (AID 1224840); settings: PGC/ERR reporter cells viability, CellTiter-Fluor, 17.5 h; series mostly up to 92.4 µM; viability change, negative = cytotoxic: at the top concentration; further: nearly all actives have a fitted effect of over 40% in size
From the text: National Center for Advancing Translational Sciences [NCATS]
NIH Chemical Genomics Center [NCGC]
U.S. Environmental Protection Agency [EPA]
National Institutes of Environmental Health Sciences [NIEHS]
National Toxicology Program [NTP]
U.S. Food and Drug Administration [FDA]
Estrogen related receptors (ERRs), the first orphan nuclear receptors discovered, play an important role in the control of cellular energy metabolism. ERRs are required for high-energy production in response to the environmental challenges. The pleiotropic PPARgamma coactivator (PGC) is a major partner of ERR and a key regulator in energy homeostasis. Together they have been implicated in the etiology of metabolic disorders such as Type 2 diabetes and metabolic syndrome. ERR-alpha was also identified as an adverse marker for breast cancer progression; ERR-alpha-positive tumors have a poor prognosis. To screen and to identify environmental compounds that perturb the ERR and PGC/ERR signaling pathways could provide valuable information for potential therapeutic or preventive measures in the treatment of metabolic disease. To differentiate true PGC/ERR antagonists or agonist from cytotoxic substances, the assay is multiplexed with cell viability assay.
Tox21 Assay Protocol Summary:
The PGC/ERR cells were dispensed at 2,000 cells/5 ul/well in 1536-well white plates using a Multidrop dispenser. After the assay plates were incubated at a 37 C/5% CO2 incubator for 6 hours, 23 nL of compounds dissolved in DMSO, positive and negative controls or DMSO only was transferred to the assay plate by a pin tool. The plates were incubated at 37 C for 17.5 hours. 1 ul/well of CellTiter-Fluor reagent was added into the assay plates using a Flying Reagent Dispenser. After 30-minute incubation at 37 C/5% CO2, the fluorescence intensity in the plates was measured using a ViewLux plate reader.
On the % scale 0 is the no-effect control and ±100 the full control effect.

| Compound | viability change, negative = cytotoxic |
| --- | --- |
| N[C@@H]1C[C@H]1c1ccccc1 | 4.78% [at 42.5 µM] (inactive) |
| COP(=O)(OC)O/C(C)=C/C(=O)N(C)C | 3.75% (inactive) |
| CC1N=C(N)OC1c1ccccc1 (stereo not given) | 11.1% (inactive) |
| C[C@H](N)C(=O)c1ccccc1 | -13.9% (inactive) |
| CCCCCCCC(=O)Cl | 0.131% (inactive) |
| CC(C)(C)C(=O)Cl | -2.03% (inactive) |
| O=C1CCCCC1Cl (stereo not given) | 2.44% (inactive) |
| CON(C)C(=O)Nc1ccc(Br)cc1 | -11.2% (inactive) |
| CCCOc1nn(C(=O)NS(=O)(=O)c2ccccc2C(=O)OC)c(=O)n1C | 3.16% (inactive) |
| N#CN | 1.97% [at 238 µM] (inactive) |
| CCCCCCC1CCOC1=O (stereo not given) | 1.85% (inactive) |
| CCOP(=S)(OCC)SCCl | -0.626% (inactive) |
| O=c1[nH]c2ccccc2o1 | -0.697% (inactive) |
| CCC(CC)(CNC(=O)CCCO)c1cccc(OC)c1 | 4.32% [at 42.5 µM] (inactive) |
| Cl/C=C/CCl | 1.3% (inactive) |
| C=C(Cl)CSC(=S)N(CC)CC | 0.736% (inactive) |
| Cc1cc(OC(=O)N(C)C)nn1C(=O)N(C)C | 4.23% (inactive) |
| Clc1cc2c(cc1Cl)Oc1cc(Cl)c(Cl)cc1O2 | -1.69% [at 0.349 µM] (inactive) |
| O=c1[nH]oc2c1CCNC2 | 9.27% [at 42.5 µM] (inactive) |
| CCC1(c2cccc(O)c2)CCCCN(C)C1 (stereo not given) | 17.2% [at 42.5 µM] (inactive) |

| Compound | viability change, negative = cytotoxic |
| --- | --- |
| CC[C@H](O)C(C[C@H](C)N(C)C)(c1ccccc1)c1ccccc1 | -11.1% (inactive) |
| Cc1ccc2cc(C)ccc2c1 | 4.3% (inactive) |
| ClCC1CO1 (stereo not given) | 0.0754% (inactive) |
| C=C1CC[C@@]2(O)[C@H]3Cc4ccc(O)c5c4[C@@]2(CCN3CC2CC2)[C@H]1O5 | 0.4% [at 42.5 µM] (inactive) |
| CC(Cl)(Cl)Cl | 7.54% (inactive) |
| O=C(O)C(Cl)Br (stereo not given) | 2.42% (inactive) |
| N=C(N)[Se] | -0.455% (inactive) |
| O=[N+]([O-])CCO | 7.77% (inactive) |
| ClC1=C(Cl)C2(Cl)C(CBr)CC1(Cl)C2(Cl)Cl (stereo not given) | 18.1% [at 42.5 µM] (inactive) |
| O=C(Cl)OCc1ccccc1 | 3.76% (inactive) |
| CCc1ccc(C2CCNCC2)cc1 | 10.4% [at 42.5 µM] (inactive) |
| Oc1ccc2c3c1O[C@H]1[C@@H](O)C=C[C@H]4[C@@H](C2)NCC[C@@]341 | 1.15% (inactive) |
| OCC(Cl)CCl (stereo not given) | -0.383% (inactive) |
| Oc1ccc(Cc2ccc(O)cc2)cc1 | -3.4% (inactive) |
| CC(C)[C@]12CC(=O)[C@H](C)[C@H]1C2 | -13.9% (inactive) |
| CC1NCCOC1c1ccccc1 (stereo not given) | -3.84% [at 42.5 µM] (inactive) |
| CCCN1CCC[C@@H]2Cc3[nH]ncc3C[C@H]21 | 11.5% [at 42.5 µM] (inactive) |
| O=c1[nH]c2ccccc2n1C1CCNCC1 | 0.823% [at 42.5 µM] (inactive) |
| CNC(=O)NC(O)C(Cl)(Cl)Cl (stereo not given) | -10.3% [at 42.5 µM] (inactive) |
| C=C(Cl)CCl | 0.427% (inactive) |

From PubChem BioAssay (Tox21)
